Experimental data reported in the supplement of paper PMC10849652.
About 7,900 targets were measured; listed, in parts, are those with a hit and a random draw of the rest. About 0.6% of all pairs of compound and target were hits.

Target: AAK1 (UniProt Q2M2I8)
Assay: log2 fold change, soluble protein after heating vs DMSO (PISA); higher = thermal stabilisation; K562 cells, 10 uM, 30 min; active = over 0.2 and 3.5 SD of the protein, either way, in both replicates (recomputed)
Summary of the method: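 Aliquots of K562 cells (2×10^6 cells/mL) treated with 10 μM compound for 30 min were heated for 3 min over 48°C-58°C. After pooling and extraction in PBS with 0.5% NP-40 at 4°C, soluble protein from a 21,000xg, 90 min spin was quantified by TMTpro 16plex LC-MS/MS with channel sums equalised. Thermal stability is expressed against control samples, from duplicates, as a log2 fold change.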

AAK1, sequence (Q2M2I8 whole entry, looked up): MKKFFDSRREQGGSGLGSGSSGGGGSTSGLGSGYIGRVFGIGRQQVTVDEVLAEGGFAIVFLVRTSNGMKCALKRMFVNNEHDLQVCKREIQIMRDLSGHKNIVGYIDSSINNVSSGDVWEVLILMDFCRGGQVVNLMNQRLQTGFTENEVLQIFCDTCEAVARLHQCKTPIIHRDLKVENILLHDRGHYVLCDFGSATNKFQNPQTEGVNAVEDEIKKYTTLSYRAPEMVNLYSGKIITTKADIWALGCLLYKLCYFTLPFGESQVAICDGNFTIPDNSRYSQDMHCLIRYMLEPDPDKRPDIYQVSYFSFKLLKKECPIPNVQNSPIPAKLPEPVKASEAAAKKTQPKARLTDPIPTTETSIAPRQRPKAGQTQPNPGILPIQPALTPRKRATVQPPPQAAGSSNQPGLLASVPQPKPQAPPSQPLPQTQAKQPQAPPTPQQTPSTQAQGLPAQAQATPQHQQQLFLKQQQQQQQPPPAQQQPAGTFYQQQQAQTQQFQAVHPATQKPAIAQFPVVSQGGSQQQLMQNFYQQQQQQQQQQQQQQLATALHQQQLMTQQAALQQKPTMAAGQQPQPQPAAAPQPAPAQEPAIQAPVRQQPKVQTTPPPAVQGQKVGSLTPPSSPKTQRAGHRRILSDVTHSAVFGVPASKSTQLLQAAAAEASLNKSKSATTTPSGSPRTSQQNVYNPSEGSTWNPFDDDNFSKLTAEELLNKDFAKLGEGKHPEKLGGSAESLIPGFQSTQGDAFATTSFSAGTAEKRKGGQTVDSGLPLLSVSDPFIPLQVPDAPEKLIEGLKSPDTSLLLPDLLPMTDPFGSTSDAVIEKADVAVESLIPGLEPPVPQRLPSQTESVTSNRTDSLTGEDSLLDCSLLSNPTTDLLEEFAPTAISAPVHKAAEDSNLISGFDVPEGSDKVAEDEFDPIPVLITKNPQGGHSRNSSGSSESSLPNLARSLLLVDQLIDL

log2 fold change, inactive:
Cc1ccc(Sc2cncc3sc(C(N)=O)cc23)cc1 0.032
CCn1c(C(=O)N(C2CC2)C2CC2)cc2c3c(ncn3C)c(Nc3cc(C)n(C)n3)nc21 0.019
Cc1ccc(NC(=O)c2ccc(CN3CC[C@H](N(C)C)C3)c(C(F)(F)F)c2)cc1Nc1nccc(-c2cncnc2)n1 [bafetinib] -0.016
CCCCN(Cc1ccc(C(=O)NO)cc1)C(=O)Nc1ccccc1 [Nexturastat A] -0.021
Cc1cccc(-c2[nH]c(C(C)(C)C)nc2-c2ccc3nccnc3c2)n1 0.015
C#Cc1cccc(Nc2ncnc3cc(OCCOC)c(OCCOC)cc23)c1 [erlotinib] -0.028
CC[C@H](C)n1cc(C)c2c(C(=O)NCc3c(C)cc(C)[nH]c3=O)cc(-c3ccc(N4CCNCC4)nc3)cc21 -0.013
C[C@@H]1COCCN1c1cc(C2(S(C)(=O)=O)CC2)nc(-c2cccc3[nH]ccc23)n1 0.028
CC1=C(C(=O)Nc2cc3cn[nH]c3cc2F)C(c2ccc(C(F)(F)F)cc2)CC(=O)N1 (stereo unspecified) -0.055
O=C(CCCCCCC(=O)Nc1ccccc1)NO [vorinostat] 0.074
Oc1cc(-c2nc(-c3ccccc3)[nH]c2-c2ccncc2)ccc1Cl 0.073
NCC(=O)Nc1ccc(-n2nc(C(F)(F)F)cc2-c2ccc3c(ccc4ccccc43)c2)cc1 0.045
CC[C@@H]1C(=O)N(C)c2cnc(Nc3ccc(C(=O)NC4CCN(C)CC4)cc3OC)nc2N1C1CCCC1 0.078
NC(=O)c1cnc(N[C@@H]2CCCC[C@@H]2N)nc1Nc1cccc(-n2nccn2)c1 0.055
Fc1ccc(Cl)cc1-c1nc(Nc2ccncc2)c2nccnc2n1 0.019
CS(=O)(=O)c1ccc(-c2cnc(N)c(C(=O)Nc3ccccc3)n2)cc1 0.043
CN(C)CC(=O)Nc1ccc2[nH]c(=O)c3ccccc3c2c1 0.087
COc1ccc(Cn2ccc3ccc(C(=O)NO)cc32)cc1 0.048
C[C@@H](Oc1cc(-c2cnn(C3CCNCC3)c2)cnc1N)c1c(Cl)ccc(F)c1Cl [crizotinib] 0.169
CS(=O)(=O)CCNCc1ccc(-c2ccc3ncnc(Nc4ccc(OCc5cccc(F)c5)c(Cl)c4)c3c2)o1 [lapatinib] 0.038
Cn1cncc1[C@@](N)(c1ccc(Cl)cc1)c1ccc2c(c1)c(-c1cccc(Cl)c1)cc(=O)n2C [tipifarnib] -0.057
COc1cc2nc(-c3cc(F)ccc3O)nc(N[C@@H]3CNC[C@H]3C(C)(C)O)c2cc1OC 0.024
CC[C@H](C)[C@H](NC(=O)[C@H]([C@@H](C)CC)N(C)C(C)=O)C(=O)N[C@H](C(=O)N[C@@H](CC(C)C)C(=O)[C@@]1(C)CO1)[C@@H](C)O [epoxomicin] 0.031
Nc1ccccc1NC(=O)c1ccc(CNC(=O)OCc2cccnc2)cc1 [entinostat] -0.015
CCN(CC)Cc1ccc2cc(COC(=O)Nc3ccc(C(=O)NO)cc3)ccc2c1 [givinostat] 0.042
CC(C)N(C[C@H]1O[C@@H](n2cnc3c(N)ncnc32)[C@H](O)[C@@H]1O)[C@H]1C[C@@H](CCc2nc3cc(C(C)(C)C)ccc3[nH]2)C1 [pinometostat] -0.05
CN1CCN(c2nc(C3=C(c4c[nH]c5ccccc45)C(=O)NC3=O)c3ccccc3n2)CC1 [sotrastaurin] -0.196
CC[C@@H]1C(=O)N(C)c2cnc(Nc3ccc(C(=O)N[C@H]4CC[C@H](N5CCN(CC6CC6)CC5)CC4)cc3OC)nc2N1C(C)C [volasertib] 0.121
Cn1cc(-c2ccc3c(c2)CCN3C(=O)Cc2cccc(C(F)(F)F)c2)c2c(N)ncnc21 -0.011
CCCS(=O)(=O)Nc1ccc(F)c(C(=O)c2c[nH]c3ncc(Cl)cc23)c1F -0.028
NC1(Cc2ccc(Cl)cc2)CCN(c2ncnc3[nH]ccc23)CC1 -0.085
